Measurements: the supplement of paper PMC10646978
± gives the standard deviation.

Assays:
Conditions in all cases: modulator concentration 10 µM
[1] = system: RAW-Dual (murine macrophage reporter line); test: NF-kB reporter (SEAP) activity fold change vs agonist alone; higher = enhanced NF-kB activity
In short: (§1)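 In 384-well plates holding 50 000 RAW-Dual murine macrophage reporter cells per well, compound at 10 μM final was pre-incubated for 1 hour at 37 °C, after which a PRR agonist was added overnight. Supernatant SEAP read with QUANTI-Blue at 620 nm absorbance reported NF-κB, and Lucia luciferase read with QUANTI-Luc luminescence reported IRF. Fold change values come from dividing each reporter signal by the mean of agonist-only control wells on the same plate, averaged over replicate plates with propagated errors.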

[2] = system: RAW-Dual (murine macrophage reporter line); test: IRF reporter (Lucia luciferase) activity fold change vs agonist alone; higher = enhanced IRF activity
In short: as §1

[3] = system: RAW-Dual (murine macrophage reporter line); test: viability score (confluency relative to resting cells, overnight) (fraction); higher = more viable, active = viable (0.7 or more)
In short: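 In 384-well plates, RAW-Dual macrophages received compound at a final 10 μM overnight. Two confluency masks were then made with IncuCyte software from IncuCyte images of all imaged wells. The viability score is defined as confluency relative to resting cells. Passing the cutoff required both masks to lie above 70% of resting cells.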

[4] = agonist: CpG ODN 1826 0.5 ug/mL

SMILES | NF-kB reporter [1, 4] | NF-kB reporter ([1]; agonist: LPS 0.1 ug/mL) | NF-kB reporter ([1]; agonist: MPLA […]) | IRF reporter ([2]; agonist: 3'3'-cGAMP 10 ug/mL) | IRF reporter ([2]; agonist: LPS 0.1 ug/mL) | IRF reporter ([2]; agonist: MPLA […]) | viability score [3]
CCOC(=O)C(CCc1ccccc1)NC(C)C(=O)N1C(C(=O)O)CC2CCCCC21 (configuration not stated) | 0.994 ± 0.11 | 0.925 ± 0.068 | 1.08 ± 0.1 | 0.953 ± 0.045 | 1.24 ± 0.2 | 1.27 ± 0.29 | 1.05 (active)
C=CCNC(=O)CN(Cc1ccccc1)S(=O)(=O)c1ccc(OC)c(OC)c1 | 0.684 ± 0.4 | 0.886 ± 0.078 | 0.946 ± 0.089 | 0.916 ± 0.029 | 1.11 ± 0.14 | 1.13 ± 0.17 | 1.04 (active)
CC(C)(C)C(O)/C=C/c1ccc2c(c1)OCO2 (configuration not stated) | 1.19 ± 0.066 | 1.26 ± 0.11 | 1.03 ± 0.055 | 0.45 ± 0.029 | 0.877 ± 0.16 | 1.01 ± 0.17 | 0.819 (active)
CCc1c2c(nc3ccc(OC(=O)N4CCC(N5CCCCC5)CC4)cc13)-c1cc3c(c(=O)n1C2)COC(=O)[C@]3(O)CC.Cl.O.O.O | 1.06 ± 0.25 | 1.41 ± 0.23 | 1.54 ± 0.55 | 0.866 ± 0.042 | 1.35 ± 0.35 | 1.2 ± 0.16 | 0.975 (active)
CCCc1nc(-c2ccccc2)c(-c2ccc(OC)c(OC)c2)c(=O)[nH]1 | 0.803 ± 0.067 | 0.844 ± 0.1 | 1.06 ± 0.1 | 0.933 ± 0.057 | 1.46 ± 0.084 | 1.78 ± 0.16 | 1.01 (active)
CC(C)OCc1ccc(C(=O)Nc2nnc(C(C)C)s2)o1 | 0.988 ± 0.1 | 1 ± 0.079 | 0.961 ± 0.15 | 0.986 ± 0.051 | 1.11 ± 0.068 | 1.05 ± 0.08 | 1.01 (active)
Cc1[nH]c2ccc(Br)cc2c(=O)c1CN1CCOCC1 | 1.06 ± 0.062 | 0.995 ± 0.11 | 0.972 ± 0.027 | 1.01 ± 0.073 | 0.973 ± 0.1 | 0.937 ± 0.16 | 0.995 (active)
COc1cccc(N2CC(C(=O)NC3CCN(c4nccn5c(C)nnc45)CC3)CC2=O)c1 (configuration not stated) | 1.03 ± 0.051 | 1.06 ± 0.092 | 0.955 ± 0.088 | 0.968 ± 0.049 | 1.17 ± 0.073 | 1.08 ± 0.11 | 1.01 (active)
CCN1C(C)=C(C(=O)OC)C(c2ccc([N+](=O)[O-])cc2)C(C(=O)OC)=C1C | 1.17 ± 0.11 | 0.868 ± 0.079 | 0.991 ± 0.049 | 0.981 ± 0.037 | 0.954 ± 0.044 | 0.961 ± 0.1 | 0.994 (active)
CCn1c(=O)c(-c2ccn[nH]2)cc2c(C)nc(N)nc21 | 0.877 ± 0.054 | 1.01 ± 0.093 | 1.17 ± 0.065 | 1.01 ± 0.048 | 1.33 ± 0.23 | 1.45 ± 0.53 | 1 (active)
CC(C)(C)c1cc(NCc2ccccn2)n2ncc(-c3ccc(Cl)cc3)c2n1 | 0.256 ± 0.019 | 0.477 ± 0.032 | 0.79 ± 0.025 | 0.296 ± 0.028 | 0.962 ± 0.12 | 3.1 ± 0.86 | 0.978 (active)
CCOc1ccccc1OCCCCOc1ccc(Cl)c(C)c1 | 0.947 ± 0.11 | 1.12 ± 0.081 | 1.07 ± 0.084 | 0.937 ± 0.1 | 1.03 ± 0.16 | 1.15 ± 0.35 | 1 (active)
CCCCOc1ccc(S(=O)(=O)NCCCn2ccnc2)cc1 | 0.946 ± 0.078 | 1.18 ± 0.089 | 1.21 ± 0.071 | 1.07 ± 0.038 | 1.84 ± 0.13 | 1.58 ± 0.2 | 0.987 (active)
CC1(COc2ccc3c(c2)ncn3-c2ccc3cccc(N4CCC(N)CC4)c3n2)COC1 | 0.379 ± 0.25 | 0.397 ± 0.099 | 2.05 ± 0.24 | 0.0544 ± 0.0038 | 0.345 ± 0.037 | 0.339 ± 0.06 | 0.464 (inactive)
Oc1cccc(C=Nc2ccc(N=Cc3cccc(O)c3O)cc2)c1O | 0.606 ± 0.053 | 0.727 ± 0.069 | 0.783 ± 0.079 | 0.712 ± 0.052 | 0.93 ± 0.2 | 0.922 ± 0.2 | 0.984 (active)
COc1cc2nc(N3CCN(C(=O)c4ccco4)CC3)nc(N)c2cc1OC.Cl | 0.888 ± 0.21 | 1.12 ± 0.056 | 0.953 ± 0.079 | 0.9 ± 0.032 | 1.22 ± 0.14 | 1.33 ± 0.2 | 1 (active)
COc1ccc(Cn2cc3c(-c4ccc(F)cc4)nnc-3c3cc(OC)c(OC)cc32)cc1 | 0.318 ± 0.026 | 1.17 ± 0.13 | 2.16 ± 0.1 | 1.79 ± 0.12 | 2.42 ± 0.18 | 3 ± 0.35 | 0.141 (inactive)
COc1ccc(S(=O)(=O)NNc2ccc([N+](=O)[O-])cc2[N+](=O)[O-])cc1 | 1.21 ± 0.07 | 0.864 ± 0.059 | 0.777 ± 0.05 | 0.342 ± 0.025 | 1.22 ± 0.19 | 1.34 ± 0.14 | 0.962 (active)
Cc1cc2c(s1)Nc1ccccc1N=C2N1CCN(C)CC1 | 0.278 ± 0.057 | 1.03 ± 0.36 | 0.929 ± 0.056 | 0.819 ± 0.049 | 1.16 ± 0.37 | 0.974 ± 0.075 | 1 (active)
COc1ccc(C(=O)N2CC(n3cc(CN4CCCC4=O)nn3)C2)cc1F | 1.19 ± 0.1 | 1.01 ± 0.077 | 1 ± 0.045 | 1.05 ± 0.088 | 1.01 ± 0.067 | 0.952 ± 0.14 | 0.999 (active)
CCOC(=O)C1=C(C)NC(C)=C(C(=O)OCC)C1c1ccc(N(C)C)cc1 | 1.14 ± 0.13 | 1.07 ± 0.071 | 1.24 ± 0.069 | 0.855 ± 0.16 | 1.04 ± 0.095 | 0.94 ± 0.24 | 0.996 (active)
CCOC(=O)C1=C(C)NC(=S)NC1c1ccccc1OCc1ccccc1 (configuration not stated) | 0.862 ± 0.069 | 1.05 ± 0.063 | 0.965 ± 0.058 | 0.679 ± 0.09 | 1.25 ± 0.22 | 1.03 ± 0.087 | 1.01 (active)
CNCCCN1c2ccccc2CCc2ccccc21.Cl | 0.462 ± 0.11 | 1.14 ± 0.11 | 1.54 ± 0.1 | 0.45 ± 0.017 | 1.46 ± 0.2 | 1.88 ± 0.19 | 0.951 (active)
COc1c2occc2cc2ccc(=O)oc12 | 1.44 ± 0.21 | 1.21 ± 0.11 | 0.907 ± 0.051 | 0.91 ± 0.029 | 1.3 ± 0.15 | 1.04 ± 0.08 | 0.989 (active)
CCS(=O)(=O)N1CCC2(CC1)NC(=O)N(CCOc1ccccc1)C2=O | 0.871 ± 0.041 | 1.05 ± 0.11 | 1.09 ± 0.078 | 0.996 ± 0.047 | 1.43 ± 0.25 | 1.58 ± 0.61 | 0.989 (active)
O=C(Nc1nc(CC(=O)N2CCc3ccccc3C2)cs1)c1ccc(Cl)cc1 | 1.05 ± 0.054 | 1.13 ± 0.09 | 0.845 ± 0.047 | 1.01 ± 0.056 | 1.16 ± 0.11 | 1.21 ± 0.15 | 1.01 (active)
